The values that follow come from PubChem BioAssay (Tox21).

Inconclusive results are not listed. Entries that show only a call come without a potency. Activity calls are given as the source filed them. Calls follow the shape of the dose curve; as a rule, active = well fitted activation curve with a large enough effect in the repeat runs; inconclusive = weak or mixed curves; inactive = no such curve, though single readings can be large or run the other way.
Potency is read from the fitted curve at half-maximal effect.

The target in this assay is Nuclear receptor subfamily 1 group I member 3 (Homo sapiens) (UniProt Q14994). The assay is described as follows: qHTS assay to identify small molecule agonists of the constitutive androstane receptor (CAR) signaling pathway (AID 1224839). Also: nearly all actives have a fitted effect of over 15% in size.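 As to activation: HepG2 cells stably carrying human CAR and a CYP2B6 luciferase reporter.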 The settings on record: HepG2 hCAR CYP2B6-luciferase, agonist mode, 24 h; series mostly up to 42.5 µM. The source says: National Center for Advancing Translational Sciences [NCATS] NIH Chemical Genomics Center [NCGC] U.S. Environmental Protection Agency [EPA] National Institutes of Environmental Health Sciences [NIEHS] National Toxicology Program [NTP] Assay overview: The constitutive androstane receptor (CAR) is a nuclear receptor which regulates multiple drug metabolizing enzymes (DMEs) and transporters. Activating CAR will generally increase the transcription and subsequent translation of CYP2B6 and CYP3A4. These two DMEs represent about 50% of the drug metabolizing potential in the body. […] Recently, there have also been studies performed indicating CARs role in energy metabolism and cancer therapy. Therefore, inducing CARs activity could have a potential effect on diabetes and cancer. Identifying environmental toxins and compounds which modulate CAR, through the use of the Tox21 10K compound collection, will be an important step in determining the toxicity and potential therapeutic effects these factors will have on the human body.
Chain of Nuclear receptor subfamily 1 group I member 3 (Homo sapiens) (Q14994 whole entry, looked up): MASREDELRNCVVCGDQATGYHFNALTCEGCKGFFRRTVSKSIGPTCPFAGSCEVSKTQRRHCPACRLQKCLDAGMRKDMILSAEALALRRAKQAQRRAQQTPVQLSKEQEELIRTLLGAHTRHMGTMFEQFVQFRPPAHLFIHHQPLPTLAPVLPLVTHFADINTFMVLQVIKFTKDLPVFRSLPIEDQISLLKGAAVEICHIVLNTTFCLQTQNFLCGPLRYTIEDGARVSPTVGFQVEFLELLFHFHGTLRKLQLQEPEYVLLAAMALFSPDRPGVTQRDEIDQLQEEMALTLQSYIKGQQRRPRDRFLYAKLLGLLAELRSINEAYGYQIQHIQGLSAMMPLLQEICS
Assay Protocol Summary: A double-stable (hCAR and CYP2B6-2.2kb) transfected cell line, derived from human hepatoma (HepG2) cells, was utilized for the duration of the quantitative high-throughput screens. The HepG2-CYP2B6-hCAR cells suspended in DMEM culture medium supplemented with 10% FBS, 5 ug/mL blasticidin, 0.5 mg/mL geneticin, 100 U/mL penicillin and 100 ug/mL streptomycin were dispensed at 2500 cells/4 uL/well in 1536-well white solid bottom plates using a Multidrop Combi. After the assay plates were incubated at 37 C/5% CO2 for 4 hrs, 23 nL of compounds at 15 concentrations (from 5-48 columns) or positive control (from 1 to 4 columns) were transferred to the assay plates using a Pintool station. One uL of PK11195, was added using a Flying Reagent Dispenser to generate a final concentration of 0.75 uM PK11195 inside each well. After a 24 hr incubation period at 37 C/5% CO2, four uL of ONE-Glo reagent was added into the assay plates using a Flying Reagent Dispenser. After a 30 min incubation period at room temperature, the luminescence intensity in the assay plates was measured using a ViewLux plate reader.
A general note: qHTS replaces the single test concentration by a dilution series.
Take `O=[N+]([O-])c1cccc(S(=O)(=O)O)c1`: the Potency result was “inactive”.
Still for that read-out and setting: next, `Brc1c2ccccc2cc2ccccc12`: 55 µM (active); `CC(C)(C)Cl`: “inactive”.
In the case of `CCC(C)(C)CC`, the Potency result was “inactive”.
On the same count and under the same terms, next, `NCc1ccccc1Sc1ccccc1CO`: “inactive”; `CCN(CC)c1ccc(C(=C2C=CC(=[N+](CC)CC)C=C2)c2cc(S(=O)(=O)O)ccc2S(=O)(=O)[O-])cc1`: “inactive”.
On the same count and under the same terms, next, `CCC(CC)Nc1ccc(C)c(C)c1`: “inactive”; `CC(C)(CO)[N+](=O)[O-]`: “inactive”.
Regarding `CCC(=O)O[C@]1(C(=O)CCl)[C@@H](C)C[C@H]2[C@@H]3CCC4=CC(=O)C=C[C@]4(C)[C@@]3(F)[C@@H](O)C[C@@]21C`, the Potency result is “inactive”.
On the same count and under the same terms, next, `Cc1oc(-c2ccccc2)nc1CCOc1cccc2c1ccn2CCC(=O)O`: “inactive”; `O=C(O)c1ccc(S(=O)(=O)O)cc1C(=O)O`: “inactive”.
For `Brc1c2ccccc2c(Br)c2ccccc12`, the activation is 11.6% [at 8.39 µM] (inactive).
With `CN(C)c1ccc(C(c2ccccc2)c2ccc(N(C)C)cc2)cc1`, the Potency result was “inactive”.
On the same count and under the same terms, to `O=C1CCC(=O)O1` belongs “inactive”; to `CN(C)c1ccc(CCO)cc1`, “inactive”; to `CCCCCCCCCc1ccc(OCCOCCO)cc1`, “inactive”.
On the same count and under the same terms, to `CC1OC(=O)C(C)OC1=O` (stereo not given) belongs “inactive”.
Still for that read-out and setting: to `CCN(CC)CCOC(=O)C(c1ccccc1)C1CCCCC1` (stereo not given) belongs “inactive”; to `Nc1ncn([C@H]2C[C@H](O)[C@@H](CO)O2)c(=O)n1`, “inactive”; to `CN1CCC(=C2c3ccccc3Sc3ccccc32)CC1`, “inactive”.
With `C[C@@H]1C[C@H]2[C@@H]3CCC4=CC(=O)C=C[C@]4(C)[C@@]3(F)[C@@H](O)C[C@]2(C)[C@@]1(O)C(=O)COC(=O)c1ccncc1`, the Potency result is “inactive”.
The same measure, in the same setting: to `O=C(Nc1ccccc1)c1ccccc1O` belongs 27.3 µM (active).
Turning to `C=C1[C@H]2CC[C@@H]3[C@H]2C(C)(C)CCC[C@]13C`, the Potency result was “inactive”.
On the same count and under the same terms, next, `CN1CCC(N(Cc2cccs2)c2ccccc2)CC1`: “inactive”; `CCn1cc(C(=O)O)c(=O)c2cnc(N3CCNCC3)nc21`: “inactive”; `CCCCCCOC(=O)NC(=N)c1ccc(NCc2nc3cc(C(=O)N(CCC(=O)OCC)c4ccccn4)ccc3n2C)cc1`: “inactive”.
Still for that read-out and setting: next, `CCOC(=O)NCCOc1ccc(Oc2ccccc2)cc1`: 48.6 µM (active).
The same measure, in the same setting: to `Cc1ncc(CO)c(C=O)c1O` belongs “inactive”; to `O=C1c2ccccc2S(=O)(=O)N1CCCCN1CCN(c2ncccn2)CC1`, “inactive”.
Take `CC1(c2ccccc2)OC(C(=O)O)=CC1=O` (stereo not given): the Potency result is “inactive”.
On the same count and under the same terms, next, `CNCCCN1c2ccccc2CCc2ccccc21`: “inactive”.
The same measure, in the same setting: to `Nc1ccccc1S(=O)(=O)c1ccccc1` belongs 68.6 µM (active).
On the same count and under the same terms, to `CCOC(=O)c1cccnc1` belongs “inactive”; to `c1ccc(CNCCNCc2ccccc2)cc1`, “inactive”.
In the case of `O=C1[C@H]2CCCC[C@H]2C(=O)N1CCCCN1CCN(c2nsc3ccccc23)CC1`, the Potency entry is “inactive”.
Same read-out and setting: to `Clc1ccc2c(c1)CCc1cccnc1C2=C1CCNCC1` belongs “inactive”; to `COCC(C)OC(C)=O` (stereo not given), “inactive”.
For the molecule `O=C(O)CNCC(=O)O`, the activation is -0.889% [at 8.39 µM] (inactive).
Take `CC1=CC=C(C(C)C)CC1`: the Potency entry was “inactive”.
Still for that read-out and setting: to `CC(=O)NO` belongs “inactive”.
